Reference: PubChem BioAssay (NCATS)
Inconclusive results are not listed. Calls of active or inactive are those of the source. The call rests on the fitted dose curve; in most records, active means well fitted curve in the direction sought with a large enough effect; inconclusive means small, poorly fitted or top-dose-only effect, or another doubt; inactive means no such curve, though single readings can be large; an effect the other way counts as inactive or inconclusive.

Columns and labels:
C33A = experiment: Primary qHTS to identify gynecologic anti-cancer compounds using libraries of approved drugs and bioactive compounds (AID 1345084); conditions: Gynecologic cancer cell panel viability, ATPlite luminescence, 48 h; series mostly up to 57.5 µM; further: nearly all actives have a fitted effect of over 55% in size; further: potency means the concentration at half of the fitted maximal effect
Summary of the method: (§1)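 Cells, 1,000 per well, were allowed to settle for 16 h at 37 C before compound addition. Five concentrations were tested for 48 h, and viability was read by ATPlite luminescence after 15 min at room temperature.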

CASKI = experiment: as above; conditions: Gynecologic cancer cell panel viability, ATPlite luminescence, 48 h; series mostly up to 57.5 µM
Summary of the method: as §1

Es-2 = experiment: as above; conditions: Gynecologic cancer cell panel viability, ATPlite luminescence, 48 h; series mostly up to 57.5 µM
Summary of the method: as §1

HeLa = experiment: as above; conditions: Gynecologic cancer cell panel viability, ATPlite luminescence, 48 h; series mostly up to 57.5 µM
Summary of the method: as §1

Hek293T = experiment: as above; conditions: Gynecologic cancer cell panel viability, ATPlite luminescence, 48 h, control line for the selectivity index; series mostly up to 57.5 µM
Summary of the method: as §1

JEG-3 = experiment: as above; conditions: Gynecologic cancer cell panel viability, ATPlite luminescence, 48 h; series mostly up to 57.5 µM
Summary of the method: as §1

OV90 = experiment: as above; conditions: Gynecologic cancer cell panel viability, ATPlite luminescence, 48 h; series mostly up to 57.5 µM
Summary of the method: as §1

Tov-21-G = experiment: as above; conditions: Gynecologic cancer cell panel viability, ATPlite luminescence, 48 h; series mostly up to 57.5 µM
Summary of the method: as §1

Tov112D = experiment: as above; conditions: Gynecologic cancer cell panel viability, ATPlite luminescence, 48 h; series mostly up to 57.5 µM
Summary of the method: as §1

[1] = Drug repurposing screens with cells derived from glioblastoma tumor samples (AID 1345199); conditions: GBM patient neurospheres viability, ATP luminescence, 48 h; further: nearly all actives have a fitted effect of over 40% in size; further: potency means the concentration at half of the fitted maximal effect
Summary of the method: (§2)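 Primary testing used CD133+ neurospheres from four GBM patients, seven concentrations, 48 h exposure and ATP-based viability; confirmation added three slower-growing patient lines.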

astro = experiment: as above; conditions: viability, ATP luminescence, 48 h; series mostly up to 45.9 µM
Summary of the method: as §2

CAOV3 = experiment: Primary qHTS to identify gynecologic anti-cancer compounds using libraries of approved drugs and bioactive compounds (AID 1345084); conditions: Gynecologic cancer cell panel viability, ATPlite luminescence, 48 h; series mostly up to 57.5 µM; further: nearly all actives have a fitted effect of over 55% in size; further: potency means the concentration at half of the fitted maximal effect
Summary of the method: as §1

PA-1 = experiment: as above; conditions: Gynecologic cancer cell panel viability, ATPlite luminescence, 48 h; series mostly up to 57.5 µM
Summary of the method: as §1

SKOV3 = experiment: as above; conditions: Gynecologic cancer cell panel viability, ATPlite luminescence, 48 h; series mostly up to 57.5 µM
Summary of the method: as §1

NIH3T3 = experiment: qHTS assay to identify novel small-molecules to repurpose for Merkel cell carcinoma treatment (AID 1296009); conditions: MCC and control cell lines, CellTiter-Glo viability, 72 h; at 44.8 µM (top of the series) unless noted; further: nearly all actives have a fitted effect of over 60% in size
Summary of the method: (§3)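 Dose-response viability screen; 72 hr exposure at 37 degree celsius; CellTiter-Glo added, 10 min room temperature, luminescence read; RLUs scaled between no-cell and DMSO wells.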

WaGa = experiment: as above; conditions: MCC and control cell lines, CellTiter-Glo viability, 72 h; series mostly up to 46 µM
Summary of the method: as §3

[2] = at 20 µM (top of the series), tumour line C
[3] = at 45.9 µM (top of the series), tumour line B
[4] = at 45.9 µM (top of the series), tumour line D
[5] = at 46 µM (top of the series), tumour line A
[6] = at 46.1 µM (top of the series), tumour line C
[7] = at 21.2 µM (top of the series), tumour line D
On the % scale 0 is the no-effect control and ±100 the full control effect.

C#CC1(O)CC[C@H]2[C@@H]3CCC4=CCCC[C@@H]4[C@H]3CC[C@@]21C (stereo not given in full)
inactive: Potency (C33A) | Potency (CASKI) | Potency (Es-2) | Potency (HeLa) | Potency (Hek293T) | Potency (JEG-3) | Potency (OV90) | Potency (Tov-21-G) | Potency (Tov112D) | activity, negative = cell killing [1, 2] -10.1% | Potency (astro)
active: Potency ([1]; tumour line A) 11.2 µM

CS(=O)(=O)c1ccc(-n2nc(C(F)(F)F)cc2-c2ccc(F)cc2)cc1
inactive: Potency (C33A) | Potency (CAOV3) | Potency (CASKI) | Potency (Es-2) | Potency (HeLa) | Potency (Hek293T) | Potency (JEG-3) | Potency (OV90) | Potency (PA-1) | Potency (SKOV3) | Potency (Tov-21-G) | Potency (Tov112D)

C[C@H](O)[C@H](O)[C@H]1CNc2nc(N)[nH]c(=O)c2N1
inactive: outcome (NIH3T3) | Potency (C33A) | Potency (CAOV3) | Potency (CASKI) | Potency (Es-2) | Potency (HeLa) | Potency (Hek293T) | Potency (JEG-3) | Potency (OV90) | Potency (PA-1) | Potency (SKOV3) | Potency (Tov-21-G) | Potency (Tov112D) | activity, negative = cell killing [1, 3] -2.46% | activity, negative = cell killing [1, 4] 16.1% | activity, negative = cell killing [1, 5] -18.9% | activity, negative = cell killing [1, 6] 11.1% | Potency (astro)

CC(=O)O[C@H]1C[C@@]2(C)[C@@H](C[C@@H](O)[C@H]3[C@@]4(C)CC[C@@H](O)[C@@H](C)[C@@H]4CC[C@@]32C)/C1=C(\CCC=C(C)C)C(=O)O
inactive: outcome (NIH3T3) | Potency (C33A) | Potency (CASKI) | Potency (Es-2) | Potency (HeLa) | Potency (Hek293T) | Potency (JEG-3) | Potency (OV90) | Potency (PA-1) | Potency (SKOV3) | Potency (Tov-21-G) | Potency (Tov112D) | activity, negative = cell killing [1, 3] -17.2% | activity, negative = cell killing [1, 4] 1.56% | activity, negative = cell killing [1, 6] -26.3% | Potency (astro)

CC1(C)S[C@@H]2[C@H](NC(=O)[C@H](NC(=O)N3CCN(S(C)(=O)=O)C3=O)c3ccccc3)C(=O)N2[C@H]1C(=O)O
inactive: outcome (NIH3T3) | Potency (C33A) | Potency (CAOV3) | Potency (CASKI) | Potency (Es-2) | Potency (HeLa) | Potency (Hek293T) | Potency (JEG-3) | Potency (OV90) | Potency (PA-1) | Potency (Tov-21-G) | Potency (Tov112D) | activity, negative = cell killing [1, 3] -6.53% | activity, negative = cell killing [1, 4] -7.16% | activity, negative = cell killing [1, 5] -8.92% | activity, negative = cell killing [1, 6] -22.9% | Potency (astro)

CCCCN(CC)c1nc(C)nc2c1c(C)cn2-c1c(C)cc(C)cc1C
inactive: Potency (C33A) | Potency (CASKI) | Potency (Es-2) | Potency (HeLa) | Potency (Hek293T) | Potency (JEG-3) | Potency (OV90) | Potency (PA-1) | Potency (Tov-21-G) | Potency (Tov112D)

COC(=O)[C@H]1[C@H]2C[C@@H]3c4[nH]c5cc(OC)ccc5c4CCN3C[C@H]2C[C@@H](OC(=O)/C=C/c2cc(OC)c(OC)c(OC)c2)[C@@H]1OC
inactive: outcome (NIH3T3) inactive [at 17.4 µM] | Potency (C33A) | Potency (CAOV3) | Potency (CASKI) | Potency (Es-2) | Potency (HeLa) | Potency (Hek293T) | Potency (JEG-3) | Potency (OV90) | Potency (PA-1) | Potency (SKOV3) | Potency (Tov-21-G) | Potency (Tov112D) | activity, negative = cell killing [1, 2] -5.29% | activity, negative = cell killing [1, 7] -21.8% | Potency (astro)
active: Potency ([1]; tumour line A) 10 µM

CC1(C)S[C@@H]2[C@H](NC(=O)[C@H](N)c3ccc(O)cc3)C(=O)N2[C@H]1C(=O)O
inactive: outcome (NIH3T3) | Potency (CAOV3) | Potency (CASKI) | Potency (Es-2) | Potency (HeLa) | Potency (Hek293T) | Potency (JEG-3) | Potency (OV90) | Potency (PA-1) | Potency (SKOV3) | Potency (Tov-21-G) | Potency (Tov112D) | activity, negative = cell killing [1, 3] 2.03% | activity, negative = cell killing [1, 4] 3.17% | activity, negative = cell killing [1, 5] -16.6% | activity, negative = cell killing [1, 6] -0.658% | Potency (astro)

CN1[C@@H]2CC[C@H]1CC(OC(c1ccccc1)c1ccccc1)C2 (stereo not given in full)
inactive: Potency (C33A) | Potency (CAOV3) | Potency (CASKI) | Potency (Es-2) | Potency (HeLa) | Potency (Hek293T) | Potency (JEG-3) | Potency (PA-1) | Potency (SKOV3) | Potency (Tov-21-G) | Potency (Tov112D) | activity, negative = cell killing [1, 3] -9.62% | Potency (astro)
active: Potency ([1]; tumour line A) 7.08 µM

S=c1[nH]c2ccccc2s1
inactive: Potency (C33A) | Potency (CASKI) | Potency (Es-2) | Potency (HeLa) | Potency (Hek293T) | Potency (JEG-3) | Potency (OV90) | Potency (PA-1) | Potency (Tov-21-G) | Potency (Tov112D) | activity, negative = cell killing [1, 3] -16.2% | activity, negative = cell killing [1, 6] -8.66%
active: Potency ([1]; tumour line A) 39.8 µM

COc1ccc(/C=C/C(=O)Nc2ccccc2C(=O)O)cc1OC
inactive: Potency (C33A) | Potency (CASKI) | Potency (Es-2) | Potency (HeLa) | Potency (Hek293T) | Potency (PA-1) | Potency (Tov-21-G) | Potency (Tov112D)
active: Potency (astro) 17.8 µM

C#C[C@]1(O)CC[C@H]2[C@@H]3CCc4cc(O)ccc4[C@H]3CC[C@@]21C
inactive: Potency (C33A) | Potency (CASKI) | Potency (Es-2) | Potency (Hek293T) | activity, negative = cell killing [1, 3] -15.9% | activity, negative = cell killing [1, 6] 2.3%
active: Potency (SKOV3) 35.5 µM | Potency ([1]; tumour line A) 12.6 µM

O=C(CS)Nc1ccccc1
active: Potency ([1]; tumour line D) 12.6 µM
inactive: Potency (WaGa) | Potency (C33A) | Potency (CASKI) | Potency (Es-2) | Potency (HeLa) | Potency (Hek293T) | Potency (JEG-3) | Potency (OV90) | Potency (PA-1) | Potency (SKOV3) | Potency (Tov-21-G) | Potency (Tov112D) | activity, negative = cell killing [1, 6] -39.6%

CC(C(=O)O)c1ccc(C(=O)c2cccs2)cc1 (stereo not given)
inactive: Potency (C33A) | Potency (CAOV3) | Potency (CASKI) | Potency (Es-2) | Potency (HeLa) | Potency (Hek293T) | Potency (JEG-3) | Potency (OV90) | Potency (PA-1) | Potency (SKOV3) | Potency (Tov-21-G) | Potency (Tov112D) | activity, negative = cell killing [1, 2] 9.23% | activity, negative = cell killing ([1]; at 21.2 µM (top of the series), tumour line B) -14.5% | activity, negative = cell killing [1, 7] -0.88% | activity, negative = cell killing ([1]; at 21.3 µM (top of the series), tumour line A) -13% | Potency (astro)

O=C(Nc1ccc2[nH]ncc2c1)C1CCC1
inactive: Potency (C33A) | Potency (CASKI) | Potency (Es-2) | Potency (HeLa) | Potency (Hek293T) | Potency (JEG-3) | Potency (OV90) | Potency (PA-1) | Potency (SKOV3) | Potency (Tov-21-G) | Potency (Tov112D)

COC(=O)Nc1nc2ccc(C(=O)C3CC3)cc2[nH]1
inactive: Potency (CAOV3)
active: Potency (C33A) 12.6 µM | Potency (Es-2) 3.16 µM | Potency (HeLa) 2 µM | Potency (JEG-3) 7.94 µM | Potency (OV90) 11.2 µM | Potency (PA-1) 1.12 µM | Potency (SKOV3) 10 µM | Potency (Tov-21-G) 1.41 µM | Potency (Tov112D) 1.58 µM
